Laboratory results as given in PubChem BioAssay AID2661 (Broad Institute, 2010).
Out of some 320,000 compounds screened, about 240 (0.075%) were called active.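 Rule for the calls: active = inhibition at or above 25%, using the most active replicate where run in duplicate; inactive = inhibition below 25%.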 What follows is part of a selection rich in actives, with near analogues and random picks from the rest.

target: Serine/threonine-protein kinase 33 (Homo sapiens) (UniProt Q9BYT3); assay: inhibitors of purified STK33 kinase, primary screen, biochemical, ADP-Glo luminescence, homogeneous, cell-free (AID 2661); settings: purified STK33, MBP phosphorylation, at 10 µM, active compounds read high
Sequence (Q9BYT3 whole entry, looked up): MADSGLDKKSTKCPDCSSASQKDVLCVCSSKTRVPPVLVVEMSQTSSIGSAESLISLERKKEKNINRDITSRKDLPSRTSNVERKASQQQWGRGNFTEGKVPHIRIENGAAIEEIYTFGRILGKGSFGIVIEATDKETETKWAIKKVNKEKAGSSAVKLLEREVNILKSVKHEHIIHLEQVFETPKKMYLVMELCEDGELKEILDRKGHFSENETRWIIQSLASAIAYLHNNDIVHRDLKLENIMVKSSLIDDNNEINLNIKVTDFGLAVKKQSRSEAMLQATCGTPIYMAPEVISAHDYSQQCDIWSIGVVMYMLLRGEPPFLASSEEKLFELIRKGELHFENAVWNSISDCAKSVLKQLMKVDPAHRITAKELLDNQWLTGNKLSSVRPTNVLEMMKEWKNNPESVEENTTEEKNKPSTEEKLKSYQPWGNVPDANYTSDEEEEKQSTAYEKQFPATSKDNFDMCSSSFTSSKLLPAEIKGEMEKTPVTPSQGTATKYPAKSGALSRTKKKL

Compound | inhibition
O=C(Nc1ccccc1-c1nnn(CC(=O)N2CCN(c3ccccc3)CC2)n1)c1cccs1 | -0.118% (inactive)
COc1ccc2nc3n(c(=O)c2c1)-c1cc(C)ccc1C(=O)NC3Cc1ccc(O)cc1 (stereo not given) | -0.57% (inactive)
COc1ccc(C(=O)C(C)OC(=O)c2cccc(S(=O)(=O)Nc3c(C)n(C)n(-c4ccccc4)c3=O)c2)cc1 (stereo not given) | -0.0798% (inactive)
CCOC(=O)COc1cc(OCC(=O)OCC)c2c(=O)cc(-c3ccccc3)oc2c1 | -0.944% (inactive)
C[C@H](CO)N1C[C@H](C)[C@@H](CN(C)S(=O)(=O)c2ccc(F)cc2)Oc2ccc(NC(=O)CCC(F)(F)F)cc2C1=O | -3.43% (inactive)
O=C(Cn1cc(C(F)(F)F)ccc1=O)Nc1ccc2c(c1)OCCO2 | -0.216% (inactive)
CCC(CO)Oc1cc(NCc2ccccc2)c2ncn(C3CCCC3)c2c1 (stereo not given) | 3.27% (inactive)
CC(C)CC1NC(=O)c2cc(Cl)ccc2-n2c1nc1ccccc1c2=O (stereo not given) | -0.406% (inactive)
COc1ccc(OCC(=O)NNC(=O)C2CCC2)cc1 | -0.275% (inactive)
Cc1ccccc1NC(=O)CSC(=O)c1ccccc1 | -0.158% (inactive)
Cc1ccc(C(=O)OCC(=O)N2CCCCCC2)cc1S(=O)(=O)N1CCOCC1 | -2.28% (inactive)
Cc1noc(C)c1NC(=O)Nc1ccc2c(c1)C(=O)N([C@H](C)CO)C[C@H](C)[C@@H](CN(C)S(=O)(=O)c1cn(C)cn1)O2 | -0.91% (inactive)
O=C(NNC(=O)c1ccc(Cl)nc1)c1ccc(Br)cc1 | -0.906% (inactive)
COc1cc(/C=N/NC(=O)Cc2ccccc2)cc(OC)c1OC | -2.17% (inactive)
CC(OC(=O)c1ccc(Cl)cc1O)C(=O)NCCC1=CCCCC1 (stereo not given) | -0.652% (inactive)
O=C(CN1C(=O)c2ccc([N+](=O)[O-])cc2C1=O)Nc1nnc(C2CC2)s1 | -0.729% (inactive)
CC1CCN(C2=NC(=O)/C(=C/c3ccc(O)cc3)S2)CC1 | 25.8% (active)
CCn1c(=O)c([N+](=O)[O-])c(NCc2ccc3c(c2)OCO3)c2ccccc21 | 2.57% (inactive)
CSCCC1NC(=O)N(CC(=O)Nc2cccc(S(=O)(=O)N3CCCCCC3)c2)C1=O (stereo not given) | -1.42% (inactive)
CCOc1cc(/C=C2\SC(N3CCCC(C)C3)=NC2=O)ccc1O (stereo not given) | 26.4% (active)
O=C(c1ccc(S(=O)(=O)NCc2ccco2)cc1)N1CCN(c2ccccc2)CC1 | -0.564% (inactive)
O=C(OCCN1C(=O)c2ccccc2C1=O)[C@@H]1CC(O)CN1S(=O)(=O)c1ccccc1[N+](=O)[O-] (stereo not given in full) | -1.85% (inactive)
O=C(COC(=O)c1cccnc1Cl)NC(=O)NC1CCCCC1 | -0.374% (inactive)
Oc1ccc(N=Cc2sc3ccccc3c2Cl)cc1 | 1.25% (inactive)
O=C(COC(=O)c1cccnc1Cl)NC12CC3CC(CC(C3)C1)C2 | -1.76% (inactive)
Cc1ccc(C)c(NC(=O)CN(C)C(=O)COc2ccc3ccccc3c2)c1 | -0.402% (inactive)
COc1ccccc1N=Cc1c(O)c2ccccc2oc1=O | -1.49% (inactive)
CCCCCCSc1ccc(-c2nc3ccc(Cl)cn3c2NCc2ccccc2)cc1 | -0.955% (inactive)

Compound | inhibition
Cn1nnnc1SCC(=O)Nc1sccc1C(N)=O | 0.459% (inactive)
O=C1COc2ccc(C(=O)COC(=O)c3ccccc3Cl)cc2N1 | -0.902% (inactive)
O=C(NNS(=O)(=O)c1c(F)cc(F)c(Cl)c1F)C12CC3CC(CC(C3)C1)C2 | 0.0785% (inactive)
C=CC[C@H](CC(=O)N(CCO)Cc1ccccc1)C(=O)N[C@@H](COC(=O)[C@@H](CC=C)Cc1ccc(F)cc1)Cc1ccccc1 | -2.76% (inactive)
CN=C(Nc1cccc(S(=O)(=O)N2CCOCC2)c1)c1ccccc1 | -1.05% (inactive)
CN1CCN(C(=O)c2ccc(-c3ccc(Br)cc3)o2)CC1 | -1.87% (inactive)
N=c1c2c(-c3ccccc3)c(-c3ccccc3)oc2ncn1Cc1ccco1 | 29.3% (active)
COc1ccc(C(=O)NC2CC2)cc1OC1CCN(Cc2cnn(C)c2)CC1 | 0.281% (inactive)
CC(NC(=O)COC(=O)CCC(=O)c1ccc(Cl)cc1)c1ccccc1 (stereo not given) | 0.0433% (inactive)
S=C(Nc1cccc(Cl)c1)Nc1ccc2cn[nH]c2c1 | 27% (active)
CC(=O)NC(CC(=O)Nc1ccc(S(=O)(=O)N2CCOCC2)cc1)c1ccccc1 (stereo not given) | 2.28% (inactive)
O=C(Nc1cccc(S(=O)(=O)N2CCOCC2)c1)C12CC3CC(CC(C3)C1)C2 | -0.903% (inactive)
CC(C#N)OC(=O)c1cccnc1SCC(=O)Nc1ccc2c(c1)OCO2 (stereo not given) | 0.605% (inactive)
COC(=O)c1ccc(CNC(=O)c2ccc(S(=O)(=O)N3CCCCCC3)cc2)cc1 | -0.472% (inactive)
CC1CN(C(=O)c2ccc([N+](=O)[O-])s2)CC(C)O1 (stereo not given) | -2.19% (inactive)
COc1ccccc1C(=O)OCC(=O)Nc1cccc(S(=O)(=O)NC2=NCCCCC2)c1 | -2.03% (inactive)
COc1ccc(-c2oc3ncn(Cc4ccco4)c(=N)c3c2-c2ccc(OC)cc2)cc1 | 0.0388% (inactive)
CCc1cccc(CC)c1NC(=S)Nc1ccc2cn[nH]c2c1 | 24.8% (inactive)
COc1ccc2sc(-c3ccc(S(C)(=O)=O)cc3)c(-c3ccc(C(N)=O)cc3)c2c1 | 0.996% (inactive)
O=C(Nc1nnc(-c2ccccc2)o1)c1cccc(S(=O)(=O)N2CCOCC2)c1 | -0.807% (inactive)
COc1ccc(CNc2nc(NCc3ccc(OC)cc3)c3ncn(C4CCCC4)c3n2)cc1 | -0.00506% (inactive)
Cc1cccc(C(=O)OCC(=O)NC(C)C2CC3CCC2C3)c1O (stereo not given) | -0.0496% (inactive)
Oc1ccc(N=Cc2c(O)ccc3ccccc23)cc1 | 57.4% (active)
O=C(COC(=O)c1ccc(O)cc1O)c1ccc2c(c1)OCCO2 | 1.53% (inactive)
O=C(CSc1nccn1-c1cccc(F)c1)NC1CCCC1 | 0.473% (inactive)
COc1ccccc1CNC(=O)COC(=O)c1cccs1 | -1% (inactive)
O=C(CSc1nc2ccccc2c(=O)n1-c1ccccc1F)N1CCOCC1 | -0.216% (inactive)
